Results: PubChem BioAssay
A number with no mark means an inactive call. Where a call stands in place of a potency, no number is given. For some assays here: Potency and affinity values are given separately. The source made the active and inactive calls. Unless noted, no rule for the calls is given here.

Columns and labels:
[1] = antimalarial activity against Dd2 strain (AID 2302;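 active = growth inhibition above 50% at the single 2 µM test dose, taken to imply half-maximal potency below 2 µM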); conditions: P. falciparum Dd2 in RBCs, LDH growth readout, 72 h; at 2 µM; hits give high values
[2] = HepG2 cytotoxicity, primary screen, cytotoxicity control for P. falciparum antimalarial project, cell-based, ATP luminescence (AID 2303;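 active = inhibition above 50%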); conditions: HepG2 viability, 24-48 h, at 10 µM, hits give high values
[3] = target: L-lactate dehydrogenase (Plasmodium falciparum (isolate CDC / Honduras)) (UniProt Q27743); experiment: PfLDH activity inhibition – cell lysate, 3D7 strain, counter-screen for P. falciparum growth inhibition project (AID 2304); conditions: P. falciparum 3D7 crude extract, LDH APAD/NBT absorbance; at 2 µM; hits give high values
[4] = inhibition of 3D7 malaria parasite growth – strain 3D7 (AID 2306); conditions: P. falciparum 3D7 erythrocytic growth, LDH absorbance, 72 h; at 2 µM; hits give high values
[5] = target: Calcium-dependent protein kinase 1 (Plasmodium falciparum (isolate 3D7)) (UniProt P62344); experiment: PfCDPK1 kinase inhibitors, biochemical, TCAMS library (AID 1159585; cut-off not given, nearly all actives have IC50 up to about 0.98 µM;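 also: inhibitors leave more ATP so luminescence rises with inhibition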); conditions: recombinant PfCDPK1, Kinase-Glo ATP depletion luminescence
[6] = target: Plasmodium falciparum protein kinase 6 (PK6, PF3D7_1337100) (UniProt Q8IDW1); experiment: PfPK6 kinase inhibitors, biochemical, TCAMS library (AID 1159586); conditions: recombinant PfPK6, Kinase-Glo ATP depletion luminescence
[7] = target: Protein kinase 7 (PK7), Plasmodium falciparum 3D7 (PF3D7_0213400) (UniProt Q7YTF7); experiment: inhibition of Plasmodium PK7 catalytic activity – biochemical, TCAMS antimalarial set, Kinase-Glo luminescence (AID 1159587); conditions: recombinant PfPK7, Kinase-Glo ATP depletion luminescence
[8] = target: Calcium-dependent protein kinase 4 (Plasmodium falciparum (isolate 3D7)) (UniProt Q8IBS5); experiment: PfCDPK4 kinase inhibitors, biochemical, TCAMS library (AID 1159588; cut-off not given, nearly all actives have IC50 up to about 0.91 µM); conditions: recombinant PfCDPK4, Kinase-Glo ATP depletion luminescence
Chain of Calcium-dependent protein kinase 4 (Plasmodium falciparum (isolate 3D7)) (Q8IBS5 whole entry, looked up): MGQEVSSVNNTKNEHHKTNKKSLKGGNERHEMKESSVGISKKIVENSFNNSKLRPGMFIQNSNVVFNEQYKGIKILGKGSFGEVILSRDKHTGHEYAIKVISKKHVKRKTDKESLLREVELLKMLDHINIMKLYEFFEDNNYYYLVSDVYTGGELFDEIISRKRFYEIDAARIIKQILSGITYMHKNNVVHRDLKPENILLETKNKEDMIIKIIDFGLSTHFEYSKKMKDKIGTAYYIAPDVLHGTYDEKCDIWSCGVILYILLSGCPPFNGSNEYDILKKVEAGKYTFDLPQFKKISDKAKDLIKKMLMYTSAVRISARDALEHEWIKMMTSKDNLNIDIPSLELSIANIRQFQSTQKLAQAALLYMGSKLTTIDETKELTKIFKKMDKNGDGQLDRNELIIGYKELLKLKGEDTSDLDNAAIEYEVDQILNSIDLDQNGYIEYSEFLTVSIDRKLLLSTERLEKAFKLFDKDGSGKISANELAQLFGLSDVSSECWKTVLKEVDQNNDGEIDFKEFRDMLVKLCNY

Chain of Plasmodium falciparum protein kinase 6 (PK6, PF3D7_1337100) (Q8IDW1 1-305): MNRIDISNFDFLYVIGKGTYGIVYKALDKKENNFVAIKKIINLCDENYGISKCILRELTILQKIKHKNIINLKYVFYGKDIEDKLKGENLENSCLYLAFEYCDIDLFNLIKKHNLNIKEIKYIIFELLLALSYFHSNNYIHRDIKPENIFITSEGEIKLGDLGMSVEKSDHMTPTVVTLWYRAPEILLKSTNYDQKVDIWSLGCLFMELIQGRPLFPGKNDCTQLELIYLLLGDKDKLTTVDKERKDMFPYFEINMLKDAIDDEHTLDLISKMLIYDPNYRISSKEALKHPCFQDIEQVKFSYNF
Chain of Protein kinase 7 (PK7), Plasmodium falciparum 3D7 (PF3D7_0213400) (Q7YTF7 1-343): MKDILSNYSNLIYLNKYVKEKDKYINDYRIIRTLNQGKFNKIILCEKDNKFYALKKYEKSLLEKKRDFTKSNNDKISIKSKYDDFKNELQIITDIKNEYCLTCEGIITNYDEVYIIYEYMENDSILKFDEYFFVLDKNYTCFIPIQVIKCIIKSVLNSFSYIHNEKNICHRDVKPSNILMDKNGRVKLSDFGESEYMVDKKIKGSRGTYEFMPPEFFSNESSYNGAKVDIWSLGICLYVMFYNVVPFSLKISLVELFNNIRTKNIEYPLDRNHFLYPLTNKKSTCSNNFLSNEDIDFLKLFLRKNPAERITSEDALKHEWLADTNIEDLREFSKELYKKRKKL
Chain of Calcium-dependent protein kinase 1 (Plasmodium falciparum (isolate 3D7)) (P62344 whole entry, looked up): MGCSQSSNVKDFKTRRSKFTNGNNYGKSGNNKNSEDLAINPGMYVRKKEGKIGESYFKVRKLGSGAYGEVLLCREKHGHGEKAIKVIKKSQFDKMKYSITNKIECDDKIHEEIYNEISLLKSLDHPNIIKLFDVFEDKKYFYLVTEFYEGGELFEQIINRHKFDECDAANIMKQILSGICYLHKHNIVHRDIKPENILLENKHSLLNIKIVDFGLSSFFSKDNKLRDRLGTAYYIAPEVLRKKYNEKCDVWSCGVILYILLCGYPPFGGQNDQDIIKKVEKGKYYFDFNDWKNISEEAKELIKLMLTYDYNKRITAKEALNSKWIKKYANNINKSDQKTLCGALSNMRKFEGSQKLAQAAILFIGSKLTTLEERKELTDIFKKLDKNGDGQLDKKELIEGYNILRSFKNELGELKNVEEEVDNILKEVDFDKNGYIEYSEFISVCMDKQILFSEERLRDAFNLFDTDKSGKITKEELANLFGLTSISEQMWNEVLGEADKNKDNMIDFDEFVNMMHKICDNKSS
Chain of L-lactate dehydrogenase (Plasmodium falciparum (isolate CDC / Honduras)) (Q27743 whole entry, looked up): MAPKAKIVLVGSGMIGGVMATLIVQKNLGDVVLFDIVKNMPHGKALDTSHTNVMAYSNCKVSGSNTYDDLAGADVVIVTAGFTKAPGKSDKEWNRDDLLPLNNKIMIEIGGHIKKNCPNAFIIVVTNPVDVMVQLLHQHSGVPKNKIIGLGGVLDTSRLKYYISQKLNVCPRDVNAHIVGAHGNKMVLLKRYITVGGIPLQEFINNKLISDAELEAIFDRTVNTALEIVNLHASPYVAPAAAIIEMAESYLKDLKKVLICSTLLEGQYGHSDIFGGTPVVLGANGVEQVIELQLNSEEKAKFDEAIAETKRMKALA

| SMILES | growth inhibition [1] | inhibition [2] | inhibition [3] [%] | growth inhibition [4] | outcome [5] | outcome [6] | outcome [7] | outcome [8] |
| --- | --- | --- | --- | --- | --- | --- | --- | --- |
| O=C(/C=C/c1ccc(Cl)c(Cl)c1)NCCCCCN1CCC(NC(=O)Nc2cccc(Cl)c2)CC1 | 13% | 52% (active) | -1 | 102% (active) | inactive | inactive | inactive | inactive |
| COc1ccc(CNC2Cc3ccccc3C2)cc1-c1cccc(S(=O)(=O)NCCN2CCCC2)c1 | 61% (active) | 48% | -3 | 98% (active) | inactive | inactive | inactive | inactive |
| CCOc1cc2ccccc2cc1CNCCCCCCNCc1cc2ccccc2cc1OCC | 76% (active) | 99% (active) | 2 | 101% (active) | inactive | inactive | inactive | inactive |
| O=C1CCCN1CCCNCc1cccc(-c2cccc(-c3nc4ccc(F)cc4[nH]3)c2)c1 | 69% (active) | 6% | -3 | 100% (active) | inactive | inactive | inactive | inactive |
| O=S(=O)(/C=C/c1ccccc1)N(Cc1ccc(-c2ccc(CNCCc3ccccn3)cc2)cc1)CC1CCCCN1 (stereo not given) | 97% (active) | 46% | -4 | 100% (active) | inactive | inactive | inactive | inactive |
| COc1cc(NC(=O)c2ccc(-c3ccc(C(C)=O)cc3)s2)ccc1OCCN1CCCC1 | 63% (active) | 31% | 3 | 100% (active) | inactive | inactive | inactive | inactive |
| O=C(N[C@@H](Cc1ccccc1)C(=O)NCc1cccc(C(F)(F)F)c1)c1ccc(O)c(-c2ccc(Cl)c(Cl)c2)c1 | 97% (active) | -13% | -1 | 96% (active) | inactive | inactive | inactive | inactive |
| Cc1cccn2c(=O)c3cc(C(=O)NC4CCCCC4)c(=N)n(CCCn4ccnc4)c3nc12 | 8% | 1% | -1 | 102% (active) | inactive | inactive | inactive | inactive |
| Cc1ccc(O)c(C(=O)c2cc(C(=O)Nc3ccccc3C)c(=O)n(-c3ccccc3C)c2)c1 | 81% (active) | -15% | -8 | 98% (active) | inactive | inactive | inactive | inactive |
| CCCC(C)Nc1nc(C)cc(N[C@@H](Cc2ccccc2)C(=O)NCc2ccc(C)cc2)n1 (stereo not given in full) | 93% (active) | 22% | 5 | 101% (active) | inactive | inactive | inactive | inactive |
| CCN(CC)CCCN(C(=O)Nc1ccc(C#N)cc1)c1nc(-c2ccc(F)cc2)cs1 | 68% (active) | 36% | 0 | 99% (active) | inactive | inactive | inactive | inactive |
| COc1ccc(CC(=O)NC(CCN2CCC3(CCc4ccccc43)CC2)c2ccc(Cl)c(Cl)c2)cc1 (stereo not given) | 75% (active) | 28% | -1 | 90% (active) | inactive | inactive | inactive | inactive |
| COc1ccc(CCCON2C(N)=NC(N)=NC2(C)C)cc1 | 94% (active) | 61% (active) | -1 | 95% (active) | inactive | inactive | inactive | inactive |
| CS(=O)(=O)N1CC2(CCN(CCC(NC(=O)NCc3ccc(Cl)c(Cl)c3)c3ccc(Cl)c(Cl)c3)CC2)c2ccccc21 (stereo not given) | 59% (active) | 19% | -8 | 89% (active) | inactive | inactive | inactive | inactive |
| C[C@@H](NC(=O)NC(CCN1CCC2(CC1)CN(S(C)(=O)=O)c1ccccc12)c1ccc(Cl)c(Cl)c1)c1ccccc1 (stereo not given in full) | 88% (active) | 15% | 3 | 92% (active) | inactive | inactive | inactive | inactive |
| Oc1ccc2[nH]cc(C3CCN(CCC(c4ccccc4)c4ccccc4)CC3)c2c1 | 42% | 27% | -3 | 90% (active) | inactive | inactive | inactive | inactive |
| Cc1cc(N[C@@H](CC(C)C)C(=O)NCCOc2ccccc2)nc(NCCc2ccc(F)cc2)n1 | 54% (active) | 25% | 1 | 95% (active) | inactive | inactive | inactive | inactive |
| CS(=O)(=O)c1ccccc1CNC(=O)c1ccc(-c2cccc(-c3nc4ccc(C(F)(F)F)cc4[nH]3)c2)cc1 | 4% | 36% | 4 | 91% (active) | inactive | inactive | inactive | inactive |
| Cc1ccc(Nc2ccnc3cc(-c4nccs4)ccc23)cc1C(O)c1ccccc1 (stereo not given) | 83% (active) | 23% | -8 | 85% (active) | inactive | inactive | inactive | inactive |
| Cc1cc(OCCCN2CCC(NS(=O)(=O)c3ccc(Cl)c(Cl)c3)C2)c2ccccc2n1 (stereo not given) | 37% | 28% | 1 | 87% (active) | inactive | inactive | inactive | inactive |

| SMILES | growth inhibition [1] | inhibition [2] | inhibition [3] [%] | growth inhibition [4] | outcome [5] | outcome [6] | outcome [7] | outcome [8] |
| --- | --- | --- | --- | --- | --- | --- | --- | --- |
| Fc1ccc2nc(-c3ccc(-c4cccc(CN5CCN(CCN6CCOCC6)CC5)c4)cc3)[nH]c2c1 | 100% (active) | 35% | 4 | 101% (active) | inactive | inactive | inactive | inactive |
| Cc1ccccc1N1CCN(c2ccc(C(=O)NC3CC3)cn2)CC1 | 96% (active) | 14% | 0 | 96% (active) | inactive | inactive | inactive | inactive |
| O=C(Nc1cc(Cl)cc(Cl)c1)N[C@H]1CCN(CCCCCNC(=O)[C@@H]2C[C@H]2c2ccc(Cl)c(Cl)c2)C1 | -3% | 49% | 3 | 99% (active) | inactive | inactive | inactive | inactive |
| CC1c2cccc(O)c2CCN1CCc1ccc(Cl)c(Cl)c1 (stereo not given) | 99% (active) | 18% | -1 | 102% (active) | inactive | inactive | inactive | inactive |
| O=C(Nc1ccc(-c2nc3ccccc3[nH]2)cc1)c1ccc(S(=O)(=O)N2CCCCCC2)cc1 | 21% | 8% | -6 | 97% (active) | inactive | inactive | inactive | inactive |
| COc1cc(F)c2nccc([C@@H](O)CN3CCC(NCc4nc5c(F)cccc5[nH]4)CC3)c2c1 | 5% | 11% | -4 | 99% (active) | inactive | inactive | inactive | inactive |
| CCN(CC)C(=NCCCCCCN=C(/N=C(\N)Nc1ccc(Cl)c(Cl)c1)N(CC)CC)/N=C(\N)Nc1ccc(Cl)c(Cl)c1 | 90% (active) | 1% | -3 | 94% (active) | inactive | inactive | inactive | inactive |
| CN1CCN(CCCN(Cc2csc(-c3ccc(CNCc4ccccc4)cc3)n2)C(=O)Nc2cc(Cl)cc(Cl)c2)CC1 | 45% | 34% | -2 | 103% (active) | inactive | inactive | inactive | inactive |
| Brc1cc(Br)c2c(c1)C(NCCCNC1CCNc3c(Br)cc(Br)cc31)CCN2 (stereo not given) | 25% | 18% | -1 | 98% (active) | inactive | inactive | inactive | inactive |
| O=C(NCc1ccccc1)O[C@@H]1CNCC[C@H]1c1ccc(C(O)Cc2ccccc2)cc1 (stereo not given in full) | 5% | 8% | 4 | 87% (active) | inactive | inactive | inactive | inactive |
| CC(C)c1cccc(C(C)C)c1NC(=O)NNC(=O)c1ccc(CCN2CCC(c3nc(COCC(F)(F)F)c(-c4ccc(F)cc4)o3)CC2)cc1 | 34% | 61% (active) | -2 | 88% (active) | inactive | inactive | inactive | inactive |
| Cc1cnc(CCNC(=O)c2cc(-c3ccc(Cl)cc3)cs2)[nH]1 | 7% | 12% | 4 | 101% (active) | inactive | inactive | inactive | inactive |
| CCN(CC)CCOc1ccc(C(O)(C#CC(O)(c2ccc(OCCN(CC)CC)cc2)c2ccc([N+](=O)[O-])cc2)c2ccc([N+](=O)[O-])cc2)cc1 (stereo not given) | 97% (active) | 55% (active) | 3 | 98% (active) | inactive | inactive | inactive | inactive |
| Cc1cccc2[nH]c(-c3cccc(-c4ccc(NC(=O)COC(C)C)cc4)c3)nc12 | 11% | -4% | 7 | 82% (active) | inactive | inactive | inactive | inactive |
| CC(C)(C)c1cc2cc(Nc3ccnc4cc(-c5nccs5)ccc34)ccc2[nH]1 | 97% (active) | 5% | -1 | 101% (active) | inactive | inactive | inactive | inactive |
| CN1CCC(C(=O)N(Cc2ccc(-c3ccc(CNCCc4ccccc4)cn3)cc2)Cc2cccc(F)c2)CC1 | 80% (active) | 30% | -4 | 90% (active) | inactive | inactive | inactive | inactive |
| CCCN(CC1CC1)c1nc(C)nc2c(-c3ccccc3)cc(C)cc12 | 78% (active) | 72% (active) | 1 | 96% (active) | inactive | inactive | inactive | inactive |
| Cc1cc(C(=O)N[C@H]2CCN(Cc3ccc(OCCCN(C)C)cc3)C2)ccc1Br | 62% (active) | 88% (active) | -4 | 97% (active) | inactive | inactive | inactive | inactive |
| c1ccc(Oc2ccc(Nc3ccnc4cc(-c5ccc(CNCCN6CCOCC6)o5)ccc34)cc2)nc1 | 100% (active) | -7% | -2 | 101% (active) | inactive | inactive | inactive | inactive |
| CO/C(=C\C=C\c1cc2cc(Cl)c(Cl)cc2[nH]1)C(=O)NC1CCN(CCCc2ccccc2)CC1 | 75% (active) | 59% (active) | 0 | 93% (active) | inactive | inactive | inactive | inactive |
